# Bioassay records as filed in PubChem BioAssay.
# PP1 counter – PP1-alpha (human) inhibition in PP5 counter-screen; P62136; purified PP1alpha, OMFP fluorescence; inhibition, % at 6.7 µM; 320,000 compounds, 0.9% hits; AID 2235;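 active = inhibition above the mean inhibition of all tested compounds plus 3 SD, computed separately for each screening campaign, cut at about 15% in these data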
# Rpn11 block – Rpn11 (human) deubiquitinase inhibition | O00487 | human 26S proteasome, Ub4-pepOG fluorescence polarization; 20S core pre-blocked with epoxomicin | inhibition, % at 20 µM | 360,000 compounds, 0.59% hits;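 active = inhibition at 20 µM, scaled to each plate's controls, above about 33%, limit read from the data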
# Target sequence (O00487 whole entry, looked up): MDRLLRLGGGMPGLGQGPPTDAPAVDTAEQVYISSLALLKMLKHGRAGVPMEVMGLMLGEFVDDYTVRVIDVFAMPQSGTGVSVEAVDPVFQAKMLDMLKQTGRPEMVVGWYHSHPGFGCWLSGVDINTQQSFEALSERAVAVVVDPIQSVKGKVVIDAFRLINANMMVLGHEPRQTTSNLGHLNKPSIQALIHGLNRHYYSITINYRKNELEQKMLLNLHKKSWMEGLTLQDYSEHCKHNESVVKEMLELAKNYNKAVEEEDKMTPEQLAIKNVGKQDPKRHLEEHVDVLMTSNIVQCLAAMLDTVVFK
# PREPL inh – inhibitors of human prolyl oligopeptidase-like enzyme PREPL; Q4J6C6; recombinant PREPL, fluorescence polarization activity-based probe; inhibition, % at 5.96 µM; 320,000 compounds, 0.68% hits; AID 2751; in the data active = inhibition above about 43%;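 also: 0% = enzyme with DMSO and 100% = wells lacking enzyme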
# NadD block – NadD (S. aureus) enzyme inhibition | inhibition, % at 20 µM | 360,000 compounds, 0.78% hits | purified NadD enzyme, colorimetric absorbance read-out | AID 602399; in the data active = inhibition above about 26%
# PP5 inh – blocks human protein phosphatase 5 activity. 320,000 compounds, 0.18% hits. inhibition, % at 6.7 µM. purified PP5c, OMFP substrate fluorescence;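 active = inhibition above the campaign's mean inhibition across all tested compounds plus 3 SD, cut at about 9.5% in these data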;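 also: 0% = DMSO only and 100% = 100 µM cantharidin control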
# Rpn11 inh conf – Rpn11 inhibition confirmation, single concentration; shares compounds with Rpn11 block; purified human 26S proteasome, Ub4-pepOG fluorescence polarization; proteasome pretreated with epoxomicin; inhibition, % at 20 µM; 1,900 compounds, 29% hits; AID 602318
# MMP-2 counter – blocks human MMP-2, flagging nonselective RPN11 hits; shares compounds with Rpn11 block; recombinant MMP-2, FRET peptide cleavage fluorescence; inhibition, % at 20 µM; 1,900 compounds, 4% hits;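 also: human MMP-2 activated beforehand with APMA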
# Thrombin inh – thrombin (bovine) inhibition counter-screen. shares compounds with Rpn11 block. bovine thrombin cleavage of Ub4-pepOG, fluorescence polarization. inhibition, % at 20 µM. 1,900 compounds, 13% hits. AID 602333;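 active = mean inhibition at least 40% at 20 µM, or signal 3 deviations below plate average, so some actives read negative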;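 also: plate controls were thrombin with DMSO for no effect and buffer wells lacking thrombin for full effect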
# * = called active by the depositor; . = no result given. This is a sample that favours compounds with a hit; in the whole collection about 2.4% have one here. Rule as the data show it, unless noted: active = inhibition above about 40%; inactive = the rest.
SMILES,PP1 counter,Rpn11 block,PREPL inh,NadD block,PP5 inh,Rpn11 inh conf,MMP-2 counter,Thrombin inh
Cc1ccc(S(=O)(=O)N2CCN(c3nc(-c4cccs4)nc4ccccc34)CC2)cc1,.,5,.,18,.,.,.,.
Cc1cccc(N=C2NC(=O)/C(=C/C=C/c3ccco3)S2)c1C,6,65*,34,72*,0,8,47*,10
Clc1cccc(Sc2ccc(-c3ccccn3)s2)c1,0,67*,14,7,4,-12,-4,-16
COc1ccc(OCC(=O)Nc2ccc(N3CCCCC3)cc2)cc1,-1,3,15,-7,5,.,.,.
CC(=O)C1=C(C)NC(SCC(=O)c2ccc(Cl)cc2Cl)=C(C#N)C1c1ccco1 (stereo not drawn),6,50*,42,5,1,13,-10,15
Cn1c(=O)oc2cc(S(=O)(=O)NCC3CCCO3)ccc21 (stereo not drawn),-1,76*,9,0,0,22,-4,20
CCCCNC(=O)c1sc(=S)n2c1[nH]c(=O)c1ccccc12,2,-6,17,3,0,.,.,.
O=C(NCCCN1CCCCCC1)c1ccc(CS(=O)(=O)Cc2ccccc2F)o1,.,73*,.,20,.,75*,-436,3
Cc1cc(C(=O)N/N=C/c2ccc(-c3cccc(Cl)c3Cl)o2)n[nH]1,4,59*,5,13,3,22,-34,-13
Cc1ccccc1N=Cc1cc2c(cc1O)OC(N)=C(C#N)C2c1ccccc1 (stereo not drawn),2,66*,3,8,2,96*,5,93*
COc1ccc(CN2C(=O)c3ccccc3C2c2nnnn2C(C)C)cc1OC (stereo not drawn),.,.,.,0,.,.,.,.
CC(C)C(c1nnnn1Cc1ccco1)N1CCC(C(N)=O)CC1 (stereo not drawn),-7,142*,1,-4,-5,15,-33,8
O=c1[nH]c(=S)[nH]c2c1C(c1ccc(Br)cc1)c1c([nH]c(=S)[nH]c1=O)O2,9,141*,9,20,0,49*,22,28
CCN1C(=O)[C@H]2[C@H]3CN=C(SCc4ccc(Cl)cc4)N3[C@@](C)(C(=O)OC)[C@H]2C1=O,.,-10,.,3,.,.,.,.
Cc1cc(C=O)sc1[B-](F)(F)F,.,-2,.,-2,.,.,.,.
CS(=O)(=O)c1ccc(C(=O)NC2CCCc3ccccc32)cc1 (stereo not drawn),-1,2,16,-5,0,.,.,.
Cc1cccc(C)c1-n1cccc1/C=C1/C(=N)N2C(=NC1=O)SN=C2S(C)(=O)=O,8,16,-18,9,3,.,.,.
COc1ccc(Cc2c(-c3ccc(C)cc3)nc3ccc(Cl)cn23)c(C)c1,.,44*,.,2,.,52*,24,37
CC(CCc1ccccc1)NC(=O)CNC(=O)c1ccccc1Br (stereo not drawn),0,4,-3,2,-1,.,.,.
CCc1ccc(/C=C2\SC(=S)N(CCC(=O)N3CCN(C)CC3)C2=O)cc1,-1,51*,38,0,1,70*,-53,54*
Cc1cccc(C(=O)NCC(=O)OCC(=O)c2ccc(Cl)s2)c1,.,15,.,-2,.,.,.,.
COc1ccc(S(=O)(=O)N2CCOCC2)cc1NC(=O)CCCOc1ccc(C(C)=O)cc1,.,-2,.,0,.,.,.,.
CC(C)CNC(=O)C(=O)Nc1ccc2c(c1)N(S(=O)(=O)c1cccs1)CCC2,-1,-2,-16,-14,4,.,.,.
CC(=O)Oc1ccc(C#C/C=C2\c3ccccc3C(=O)N2c2ccccc2)cc1,.,72*,14,11,.,51*,-1,-87
O=C(NNc1ncnc2ccccc12)c1cccc(Cl)c1,-4,74*,11,-3,1,77*,-26,-4
SMILES,PP1 counter,Rpn11 block,PREPL inh,NadD block,PP5 inh,Rpn11 inh conf,MMP-2 counter,Thrombin inh
COc1ccccc1NC(=O)CSc1nc(N)c(C#N)cc1C#N,-1,50*,-10,-6,-2,71*,-26,47*
CCn1cc(C(=O)O)c(=O)c2cc(F)c(N3CCN(C(=S)NC(=O)c4c(OC)cccc4OC)CC3)cc21,13,6,-2,12,2,.,.,.
CCCC(=O)N/N=C1\CS(=O)(=O)N(C)c2ccsc21,-9,-2,-1,-1,-4,.,.,.
O=C(Nc1nc2ccc(S(=O)(=O)N3CCCCC3)cc2s1)c1cccnc1,1,54*,5,3,3,6,-9,-2
O=C(CNC(=O)c1ccc(Br)o1)NCc1ccc(Cl)cc1,0,4,7,-3,3,.,.,.
COc1ccc(N2CCc3c(C)nc4c(OC)cccc4c32)cc1,3,43*,32,1,-1,-15,-25,-2
Nc1c(-c2ccccc2)c(CSc2nc3ccccc3[nH]2)nn1-c1cccc(Cl)c1,3,63*,2,26,0,42*,25,18
O=C(NC(=S)Nc1ccccc1O)c1cncc(Br)c1,-4,48*,4,-4,-1,39,-25,9
CN(Cc1ccccc1)C(=O)[C@@H]1CCCN1C(=O)OC(C)(C)C,.,.,.,-1,.,.,.,.
COc1cc(/C=C2/SC(=S)N(c3c(C)n(C)n(-c4ccccc4)c3=O)C2=O)ccc1O,4,100*,-76,9,3,63*,-10,43*
COC(=O)[C@@]1(Cc2ccc(F)cc2)[C@H]2c3cc(C(=O)N(C)C)n(CC4CC4)c3C[C@H]2CN1C(=O)c1ccccc1,.,.,.,-5,.,.,.,.
CN(C)c1nnnn1-c1cccc(Oc2ncc(C(F)(F)F)cc2Cl)c1,1,3,3,-5,-1,.,.,.
CN(C)CCCn1c2c(c(SCC(=O)Nc3ccc4c(c3)OCCO4)nc1=O)CCC2,-2,7,22,-2,-1,.,.,.
COc1ccc(OCC(=O)Nc2cc(-c3nn4c(C)nnc4s3)ccc2C)cc1,-5,51*,6,0,-1,19,-20,-4
CN(C)S(=O)(=O)c1cccc(NC(=O)c2cc3c(=O)n4ccccc4nc3s2)c1,3,85*,-3,2,1,0,9,-2
COCCOC(=O)C1=C(C)NC(=O)NC1c1c(OC)ncnc1OC (stereo not drawn),0,164*,-7,-2,2,-11,-6,-10
O=C(c1ccco1)N1CCN(C(=O)C23CC4CC(CC(C4)C2)C3)CC1,-2,-1,8,-2,0,.,.,.
Cc1cccc(NC(=O)c2cc(Cl)ccc2[N+](=O)[O-])c1,2,73*,-3,0,1,-8,-47,-4
Cc1cc(C)n(CC(O)Cn2c3ccccc3c3ccccc32)c(=O)n1 (stereo not drawn),-2,48*,5,10,2,0,0,-4
O=C(CNS(=O)(=O)c1c(Cl)cccc1Cl)OCC(=O)c1ccc[nH]1,6,4,-3,0,1,.,.,.
